According to PubChem BioAssay AID1159506 (National Center for Advancing Translational Sciences (NCATS), 2015):
The full ranking holds about 59,000 sequences; the median of the read-out is about -0.00055, and the lowest 2% start at about -2. The entries come from a sample that favours the lowest values as a whole.

Experiment: Identification of proteins required for the processing of the EWS-FLI1 nascent transcript;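 further: robust z of luciferase light less the median z of siRNAs with the same seed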
Conditions: TC32 Ewing sarcoma NR0B1-luc vs CMV-luc (EWS-FLI1 target promoter against control promoter), 48 h; screened at 20 nM (by protocol)
How it was run: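 Readout: OneGlo luminescence, 48 h post-transfection, TC32-NR0B1-luc vs TC32-CMV-luc in parallel. siRNA 20 nM final, RNAiMax lipid, 600 cells/well; z-score-MAD transformed, then seed-adjusted.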
For ACCGUUAAACUUGUAAUCG against ZFYVE9, the seed-corrected z-score was 0.0151. Sequence UUGAAUUCAUUGCAUGUCC against CTSZ has a seed-corrected z-score of 0.0627. In the case of UGAAGGCCAACCGCUCUGU against ALG1L6P, the seed-corrected z-score was 0.486. Sequence UCUGGUUCCAGGUUGCUUA against SFXN3 has a seed-corrected z-score of -2.37. Work on UAAUUGCUGAUAUUCGAGC against EPB41L3 yielded a seed-corrected z-score of -0.247. UUCUCAUCGAGCCUGAAGU against FAM187B showed a seed-corrected z-score of 1.36. UGAUAUAUAACUUAGAUGG against VWA9 showed a seed-corrected z-score of -12.6. In the case of UUGGUUAACUGGUCAAUCC against SLC40A1, the seed-corrected z-score was -0.655. For UAGCUUCGAAUAAACAUCC against FAM3D, the seed-corrected z-score was -4.22. In the case of GAUAGUUGUAGGGUGUGGC against NDUFA3P3, the seed-corrected z-score was 0.165. For AUAUCUAUAAUACCCUCCG against APIP, the seed-corrected z-score was 0.416. UUUGUCGUCACUGUAUUCC against ING5 gave a seed-corrected z-score of -0.505. With UAUGUGGUUAGUCCGUGUG against GTF3C1 the seed-corrected z-score was 0.362. For AUCCAUCAAAGCGAUAUUC against GBE1, the seed-corrected z-score was -1.06. For UUCCUGACGAGGUACACUG against GAS2L2, the seed-corrected z-score was 0.821. In the case of UCAUUCACUAUCACUUGUC against ZNF35, the seed-corrected z-score was -1.13. For AUACUGUAGACGUACCUCU against F2R, the seed-corrected z-score was -0.762. UUACUGACAGUAUUUCACU against C10orf67 gave a seed-corrected z-score of -0.0381. UGCUGUAUCCUCUAUAUCC against RFX5 showed a seed-corrected z-score of -0.0572. Sequence AGUGGAUACAUAGCUGUCU against ZBTB45 has a seed-corrected z-score of -0.6. AUCGCUGUUAAGAAGCUCC against CIITA gave a seed-corrected z-score of -0.918. UAAUGACAUAUCGACAUUU against MIDN gave a seed-corrected z-score of -0.523. UUCUAUACCCAGUACAUGG against ZNF112 showed a seed-corrected z-score of 1.1. For UGUACAAGAAGUCAUAAGC against DSE, the seed-corrected z-score was -0.289. In the case of UCUGCUGCUCGUCAAGUUC against MAP2K2, the seed-corrected z-score was 1.77. AAGGCUCCAAUGAUAAGUG against NRG4 gave a seed-corrected z-score of -0.154. In the case of UUCUGUCCCAUAAAUAGAG against TMEM207, the seed-corrected z-score was -0.0552. For UCCCUGGUAAAGUAUAGUC against EGFEM1P, the seed-corrected z-score was -1.34. Sequence AGUGGGUAGAUUCCAUUCC against NRBP2 has a seed-corrected z-score of -2.82. Sequence UGCUGCAAGAGGUUAUUCC against HAS1 has a seed-corrected z-score of 0.441. Sequence UUUCAUAGAAUCUAUCCAG against C20orf196 has a seed-corrected z-score of 0.184. Sequence AAUCUUGGUCUUACUGUCC against PKN1 has a seed-corrected z-score of -1.59. For AGAGUUUCCUGAGUCUUCU against TPD52L2, the seed-corrected z-score was -2.41. Sequence UUUUGAUUAACUCGAGGAG against TSSK1B has a seed-corrected z-score of 0.323. In the case of UUAUCAAUUAGAGGAUAAC against B3GALNT1, the seed-corrected z-score was 0.214. In the case of UGAGGAUAAAGCGAAGAGC against VARS2, the seed-corrected z-score was 0.0595. With UCCGGAUACACUUCACUAC against ANXA6 the seed-corrected z-score was -0.467. In the case of UCCUUGGUCACUGUCGCUC against KLF7, the seed-corrected z-score was -0.201. UUAUUGUUCUUUCGGAUCC against SELP gave a seed-corrected z-score of 0.564. For AUAGUUCGGAUCACAAUGC against NPSR1, the seed-corrected z-score was 0.18. For UAUACACCAAUGUCGGUCC against KDM5A, the seed-corrected z-score was 0.142. In the case of UAAGAUACUCGGGUUUCAC against ZADH2, the seed-corrected z-score was -0.425. UGAACUUCUGGAGUCCCUC against CCDC115 showed a seed-corrected z-score of 1.1. With UCUUUAUCAAAUCUGAGUG against FANCC the seed-corrected z-score was 0.127. UCCUUCACAAACAUGUCCC against SDK1 showed a seed-corrected z-score of 0.154. Work on AGCUUUUCCAAAACCGUGC against NGDN yielded a seed-corrected z-score of 2.14. AAAGAUACAUCUGCCUUCC against CMPK1 gave a seed-corrected z-score of -0.0168. Sequence UAACUUGUUUGUUUACAAC against RPL21P62 has a seed-corrected z-score of -3.04. For UAGUGUACAAGGGUCAGGC against TSPAN17, the seed-corrected z-score was 0.12. Work on UAGGUAGAAGUGAUUGUUC against ZFAND4 yielded a seed-corrected z-score of 0.956. For UUGCUGAACAGAUCAGUCC against ELF5, the seed-corrected z-score was -0.256. UUUGAUUCUACUUCAAAAC against CBX3P2 gave a seed-corrected z-score of 0.167. With UAAACUGCACUUUCCACGG against C12orf49 the seed-corrected z-score was -2.69. For UACCUAUUUAGCAUAUUGG against GRIN2B, the seed-corrected z-score was 1.13. Sequence UCCGUGCACAUCUUAUAGG against HMG20B has a seed-corrected z-score of 0.0817. For UUUGAUAUUCAUAACGAUC against N4BP2L2, the seed-corrected z-score was 0.28. AUGGGUCUCAUGCUCCUCU against TMEM74B showed a seed-corrected z-score of -2.13. UCCUUGCAAAUCUCCGACC against LTBP3 gave a seed-corrected z-score of -1.01. In the case of UCAUAAGUCAGGGUAUGCC against MPTX1, the seed-corrected z-score was -3.31. With UAUUCGCACAGGCUGAUUC against BBS12 the seed-corrected z-score was 0.0215. Sequence UAUAGGCAAAGCUAUCUCC against RBM15B has a seed-corrected z-score of -0.465. With UGAAUGACAUCCACUACCU against OR6K2 the seed-corrected z-score was 1.02. UAACUCGAAAGUGAACUUC against MYOZ3 showed a seed-corrected z-score of 0.0654. UAUCUAGUAGUAGUUCACC against CAB39 gave a seed-corrected z-score of 0.229. With UAAAUGUACCGUUUAAACC against LOC647481 the seed-corrected z-score was 0.567. Sequence AUCUUUCGAACUACAAUUG against PSME4 has a seed-corrected z-score of 1.14. With UUGGCGUUCAUAAGCCGCC against PTRH1 the seed-corrected z-score was 0.961. With AAAACUAUUGGUUUCUUCC against GCOM1 the seed-corrected z-score was -0.0313. UGAAAUACGGAUGACAUUC against AKR1C3 gave a seed-corrected z-score of -1.21. In the case of UCUCUUUCCUCUGCGUGCG against GDF7, the seed-corrected z-score was -2.92. UGAUCUUAUAGUAAUCAGG against BRD4 gave a seed-corrected z-score of -2.52. For AAAGCUGCGUCUUGUCUCG against LDLRAD2, the seed-corrected z-score was -3.83. UGCAUAGACAAGGCAGUCG against ZNRF2 gave a seed-corrected z-score of -2.35. Work on UAACCUGCUCAAAAGAAUG against ACSL6 yielded a seed-corrected z-score of 0.714. Work on AAAGAUAUCAGGCACCCAG against GABRR3 yielded a seed-corrected z-score of 0.633. UUGUAAUCAAAGUAGUAGC against PSMD8 gave a seed-corrected z-score of -5.85. With UGAGUUUCCAUGCAUAGGA against GOLGA7 the seed-corrected z-score was -3.67. For UGACUUCACAUGGACUACG against IDH3B, the seed-corrected z-score was -2.07. With UUUCUUAGAUGAGACAUUG against EBLN2 the seed-corrected z-score was -12.2. Work on UAAGGGUCAAUGCAGUAGU against ZAR1L yielded a seed-corrected z-score of -0.414. AAAACGACUCUUCAUACUG against CLRN2 gave a seed-corrected z-score of -1.29. UUCUUGACGUGCUUCAUUC against SCO1 gave a seed-corrected z-score of -0.488. Sequence AAUAUAACGACUAAUGUCC against CTNNBIP1 has a seed-corrected z-score of 0.971. Work on AAUGCUAUUACGGUUGAUG against FBXL6 yielded a seed-corrected z-score of -0.269. UUUCAGAGCCUUUCCCUGC against LTA showed a seed-corrected z-score of -0.389. With UGUAGUCACACCAGAGAGG against FAM180B the seed-corrected z-score was -2.49. GAAUUUCAGCCGUAGCACG against TMUB1 showed a seed-corrected z-score of -2.19. With UCAUUAGACAUAACAUUGC against ALG13 the seed-corrected z-score was 0.117. Sequence UACUUUACAACAUAUGGGC against STK3 has a seed-corrected z-score of -0.0972. Work on UUUAGUAACAGCCCAGUUC against CCDC36 yielded a seed-corrected z-score of -0.277. Work on UCUACUUCUGUGGAUACUC against TALDO1 yielded a seed-corrected z-score of 0.332. Work on UUCCGGAACAUGAAGUGCC against DYRK1B yielded a seed-corrected z-score of -0.257. UCUGUUCCAAGGCACUAUC against NFE4 showed a seed-corrected z-score of 0.0636. Work on AAUUUGACCUCAUCCAUUU against FAM47C yielded a seed-corrected z-score of -0.798. UUCGUGGUCUUGCAGAAGC against LY6D showed a seed-corrected z-score of -0.178. UGUAUUACAAUAUUCCUUC against LACE1 gave a seed-corrected z-score of -0.00635. With UUAUAAAAUUUGGUGAUGG against CNNM2 the seed-corrected z-score was -2.17. In the case of UAUGGGUUCAUCAGGCUCA against SH2D2A, the seed-corrected z-score was -3.05. Sequence UUUGGAAUCAUCCAGGAAA against C8orf82 has a seed-corrected z-score of 0.192. With UGACUGUUGCUCCACUUCC against SH2D3A the seed-corrected z-score was -0.425. Sequence UUCUUGAAAAGGCAACAGU against POC1A has a seed-corrected z-score of 0.91. Sequence UGCUAUAUCUAGAUGUUCC against RMDN2 has a seed-corrected z-score of -0.178. Work on UCCCAAGUCGCUCAAGUUC against LOC389834 yielded a seed-corrected z-score of 0.29. For UCUACCAACAGCAAGAUAC against PLEKHG4B, the seed-corrected z-score was -0.565. With UUACCUGCAGAAACCUUCU against MUC1 the seed-corrected z-score was -2.32. For UAAGUUCUUAGAGUUUUGG against TP53TG3, the seed-corrected z-score was 0.271. Sequence UCUGAUGACUGUUUACAGC against ZNF180 has a seed-corrected z-score of 0.161. In the case of UUGUUCUAAAGUAUCCUCC against NDC80, the seed-corrected z-score was -2.14. Sequence UCAGGGUGCAGCAUGAAUC against LOC338667 has a seed-corrected z-score of 0.765. AAGUGGUCAAAAUCCGCUC against LOC728613 gave a seed-corrected z-score of -1.66. Sequence UUCGGUAAGACAUCAGUGG against STAG2 has a seed-corrected z-score of 0.75. For UACGUAAGAAAUAGGAACG against OR6C76, the seed-corrected z-score was -2.11. With UUAUCUAUACAAAGCAGAC against KLRC3 the seed-corrected z-score was -0.377. In the case of UGACUUCACCCAGAAGCAC against SLC25A41, the seed-corrected z-score was -0.697. AAAGAUGCAACCAAUGCUC against CDK3 showed a seed-corrected z-score of -0.134. Work on AAAUGGUCCAGCAAAUUCU against NPPA yielded a seed-corrected z-score of 0.589. GGCUGGUCGUGAUCUUUCC against SPDYE2 gave a seed-corrected z-score of 0.846. UCUAGAGUUAGGGUAUCUG against ARMC5 showed a seed-corrected z-score of 0.117. With UUCGUGGGUAGCCAUGACC against F8A2 the seed-corrected z-score was 0.752. With AGAGUGUCAAGCAGCAUGG against EEF1A1P33 the seed-corrected z-score was -2.33. Sequence UUAAGUCUAGGGCAAAUUC against OGFOD1 has a seed-corrected z-score of 0.0394. With UUGAUAUUUGUGAAUCUCC against FERMT1 the seed-corrected z-score was -0.474. In the case of UUCCGUAAUGUUGCGCAUG against CORO6, the seed-corrected z-score was 0.106. Work on AAAGUCAUCAGCAAUUUGG against OR10G8 yielded a seed-corrected z-score of -1.41. For UAUCUAGUGCAGUAUAUCG against COPS2, the seed-corrected z-score was 0.174. UUCUUUACAGCAUGAGGGC against CCL25 gave a seed-corrected z-score of 0.424. UCAAGUGUAUCAGUUUUCG against KSR2 showed a seed-corrected z-score of 0.704. For UCUACAUCAAUCAAAUAUC against DUSP11, the seed-corrected z-score was 1.23. Sequence UGGAUUGUAACCUUUCAUC against EIF2B5 has a seed-corrected z-score of -0.151. UACGUUCUGAAUCAAGAAG against DENND5A gave a seed-corrected z-score of -0.28. In the case of UUUUCUGCCUGAUCUAACU against MAP3K7CL, the seed-corrected z-score was 0.11. With ACUGCUUUCCUUAAAAUCC against CCDC40 the seed-corrected z-score was -3.74.
